Assay results published in PubChem BioAssay (NCI).
About 83,000 compounds went through this panel and 20% of them were active in at least one assay; those are over-represented in the sample as a whole.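 Interpretation: 100, growth as untreated; towards 0, rising growth inhibition; 0, no net growth; 0 to -100, cell death. Compounds scoring below 10 were considered active.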 Unmarked numbers belong to inactive results. Calls of active or inactive are those of the source.

Experiments:
Test in all cases: NCI-60 one-dose screen, 48 h (100 = growth as untreated, 0 = no growth, -100 = all killed)
[1] = tested on: SR leukemia; conditions: 10 µM unless noted
[2] = tested on: RPMI-8226 leukemia; conditions: 10 µM unless noted
[3] = tested on: OVCAR-8 ovarian; conditions: 10 µM unless noted
[4] = tested on: OVCAR-5 ovarian; conditions: 10 µM unless noted
[5] = tested on: OVCAR-4 ovarian; conditions: 10 µM unless noted
[6] = tested on: SK-OV-3 ovarian; conditions: 10 µM unless noted
[7] = tested on: IGROV1 ovarian; conditions: 10 µM unless noted
[8] = tested on: OVCAR-3 ovarian; conditions: 10 µM unless noted
[9] = tested on: NCI/ADR-RES ovarian; conditions: 10 µM unless noted
[10] = tested on: T-47D breast; conditions: 10 µM unless noted
[11] = tested on: BT-549 breast; conditions: 10 µM unless noted
[12] = tested on: MDA-MB-435 melanoma; conditions: 10 µM unless noted
[13] = tested on: SW-620 colon; conditions: 10 µM unless noted
[14] = tested on: MCF7 breast; conditions: 10 µM unless noted
[15] = tested on: HCT-116 colon; conditions: 10 µM unless noted
[16] = tested on: HCC-2998 colon; conditions: 10 µM
[17] = tested on: KM12 colon; conditions: 10 µM unless noted

| SMILES | growth [1] | growth [2] | growth [3] | growth [4] | growth [5] | growth [6] | growth [7] | growth [8] | growth [9] | growth [10] | growth [11] | growth [12] | growth [13] | growth [14] | growth [15] | growth [16] | growth [17] |
| --- | --- | --- | --- | --- | --- | --- | --- | --- | --- | --- | --- | --- | --- | --- | --- | --- | --- |
| CN1CCC(CNc2ccc3ncc(-c4cccc(OC(F)(F)F)c4)n3n2)CC1 | -19.4% (active) | -45.3% (active) | 0.791% (active) | -32.8% (active) | -1.72% (active) | -1.52% (active) | -60.4% (active) | -26.6% (active) | -4.75% (active) | -79.5% (active) | -0.185% (active) | -95.8% (active) | -61.9% (active) | -49.5% (active) | -75.1% (active) | -84.4% (active) | – |
| COc1cc2ncnc3c2cc1OCCCCCN(C)Cc1ccc(Br)cc1N3 | 21.6% | 64.1% | 41.9% | 50.1% | 42% | -4.09% (active) | -8.59% (active) | 46.9% | 46.7% | 4.78% (active) | 60.6% | 72.3% | 47.7% | 56.9% | 33.2% | 68% | 58.9% |
| COc1ccc(COc2cc3oc(=O)c4cc(C(C)O)ccc4c3cc2OC)cc1 (centres undefined) | 18.6% | 68% | 25% | 86% | 53.8% | 40.5% | 57.6% | 58.6% | 56.1% | 44.2% | 59.8% | 3.55% (active) | 49.7% | 45.6% | 49% | – | – |
| FC(F)(F)c1ccc(CNc2ccc(Cc3c[nH]c4ncc(Cl)cc34)cn2)cn1 | 11.1% | 26.3% | 14.3% | 30.5% | 30% | 16% | 41% | 41.6% | 12.6% | -1.92% (active) | 26.3% | 6.37% (active) | 19% | 13.6% | 15.4% | 18.1% | – |
| CNC(=O)c1cc(Oc2ccc(NC(=O)Nc3ccc(Cl)c(C(F)(F)F)c3)c(F)c2)ccn1 | -32.6% (active) | -34% (active) | -1.84% (active) | 3.12% (active) | 8.63% (active) | -16.7% (active) | -20.8% (active) | 0.719% (active) | -14.3% (active) | -34.5% (active) | -31.3% (active) | -57% (active) | -8.01% (active) | -26.6% (active) | -37.3% (active) | -80.8% (active) | -32.3% (active) |
| CCS(=O)(=O)N1CCN(c2ccc(Nc3ncc(C(N)=O)c(NC4CC4)n3)cc2)CC1 | 48.9% | 62.2% | 89% | 86.7% | 111% | 80.7% | 77.4% | 90.2% | 101% | 99.1% | 67% | 68.7% | 60.1% | 68.5% | 49.2% | 98.3% | 24.5% |
| CN1CC[C@H](c2c(O)cc(O)c3c(=O)cc(-c4ccccc4Cl)oc23)[C@H](O)C1 | -0.341% (active) | 6.39% (active) | 7.4% (active) | 8.36% (active) | 1.82% (active) | 10.2% | 4.27% (active) | 17.4% | 2.07% (active) | 0.506% (active) | -8.28% (active) | -73.3% (active) | 0.889% (active) | 4.72% (active) | 4.7% (active) | -21.1% (active) | 3.91% (active) |
| [2H]C1([2H])[C@H](C)O[C@H](C)C([2H])([2H])N1c1ccc(NC(=O)c2cccc(-c3ccc(OC(F)(F)F)cc3)c2C)cn1 | 56.4% | 53.3% | 79.1% | 100% | 65.8% | 63.2% | 65.2% | 84.6% | 58.4% | 41.7% | 63.9% | 73.4% | 90% | 66.8% | 56.9% | 82.4% | 73.2% |
| CC1=CC2c3oc(-c4ccccc4)c(C(=O)c4ccccc4)c3CNC2C=C1 (centres undefined) | 89.6% | 105% | 83.6% | 88.8% | 117% | 83.3% | 102% | 106% | 94.6% | 91.3% | 103% | 107% | 97.1% | 84.2% | 92.2% | 102% | – |
| O=C(Cc1ccc(-c2ccc(OCCN3CCOCC3)cc2)cn1)NCc1ccccc1 | 6.9% (active) | 14.5% | 1.32% (active) | 29.9% | 47.9% | -11.9% (active) | 15.5% | 20.3% | 0.0856% (active) | 34.2% | 3.61% (active) | -21.8% (active) | 21.3% | 10.7% | 6.1% (active) | 8.15% (active) | 6.91% (active) |
| C=CC(=O)N1CCC(Oc2cc3c(Nc4ccc(Cl)c(Cl)c4F)ncnc3cc2OC)CC1 | -20.2% (active) | 35% | 18.4% | 25.3% | 39% | -37.4% (active) | -44.8% (active) | 19.4% | -16.8% (active) | -4.87% (active) | 8.14% (active) | -34.7% (active) | 32.8% | 26.8% | 21.8% | 67.1% | 30.6% |
| O=C1C=CC2(NN=C(c3ccccc3)N2c2cccc(Cl)c2)c2cccc(O)c21 (centres undefined) | 49.9% | 57.4% | 63.1% | 52.8% | 59.3% | 92.5% | 70.4% | 36.6% | 56% | 101% | 61.7% | -91.9% (active) | 82% | 62.5% | 54.8% | 90.8% | 64.9% |
| Cn1ccnc1C(=O)/C=C/c1ccc(CC(=O)Nc2ccc(S(F)(F)(F)(F)F)cc2)cc1 | 0.968% (active) | -18.8% (active) | -14.1% (active) | -38.1% (active) | 17.5% | 18.4% | -17.5% (active) | 6.7% (active) | 7.59% (active) | -7.73% (active) | -50.6% (active) | 15.1% | 3.88% (active) | 10.2% | -63.5% (active) | -65.1% (active) | – |
| CCc1cnn2c(NCc3ccc[n+]([O-])c3)cc(N3CCCC[C@H]3CCO)nc12 | -17.3% (active) | -16.2% (active) | -6.3% (active) | 4.89% (active) | -9.21% (active) | -17.8% (active) | 5.6% (active) | 12.3% | -0.875% (active) | -16.9% (active) | -15.7% (active) | -35.4% (active) | -4.01% (active) | 1.85% (active) | 1.22% (active) | -37.3% (active) | 1.55% (active) |
| CO[C@H]1C[C@@H]2CC[C@@H](C)[C@@](O)(O2)C(=O)C(=O)N2CCCC[C@H]2C(=O)O[C@H]([C@H](C)C[C@@H]2CC[C@@H](O)[C@H](OC)C2)CC(=O)[C@H](C)/C=C(\C)[C@@H](O)[C@@H](OC)C(=O)[C@H](C)C[C@H](C)\C=C/C=C/C=C/1C | 11.5% | 23.8% | 38.7% | 56.6% | 22.9% | 34.3% | 13.8% | 47.6% | 49% | -5.21% (active) | 20.3% | 36.9% | 51.3% | 7.85% (active) | 39.5% | 58.6% | 42.8% |
| CCN(CCO)CCCOc1ccc2c(Nc3cc(CC(=O)Nc4cccc(F)c4)[nH]n3)ncnc2c1 | 12.3% | 72.5% | 49.8% | 20.7% | 48.4% | 68.3% | 16.4% | 44.4% | 70.7% | 19.6% | 54.7% | 11.1% | 15.6% | 6.03% (active) | 11.1% | 4.66% (active) | 15.9% |
| CN(C)CCOC(=O)Nc1nc2ccc(Sc3ccccc3)cc2[nH]1 | 22% | 19.2% | 39.4% | 59.8% | 73.4% | 33.6% | 44.9% | 22.8% | 18.1% | 22.6% | 48.4% | -54.2% (active) | 23% | 22.7% | 30.9% | 61.3% | 20.8% |
| Cc1ccc(F)c(NC(=O)Nc2ccc(-c3cccc4[nH]nc(N)c34)cc2)c1 | 4.39% (active) | 9.63% (active) | 9.41% (active) | 21.4% | 21.1% | 52.1% | 10.1% | 33.2% | 26% | 1.25% (active) | 29.2% | 16.8% | 14.9% | 2.81% (active) | 6.9% (active) | -6.88% (active) | – |
